Bioassay records as filed in PubChem.
Hits are enriched below; roughly 1.8% of the tested compounds scored in any of these assays.
TLR4-MyD88 BLA – TLR4-MyD88 interaction inhibition in cells. O00206+Q99836. HeLa CL3-4 TLR4/MyD88 BLA complementation, FRET ratio. inhibition, % at 8.4 µM. 0.18% of 200,000 active; in the data active = inhibition above about 25%;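 note: 0% = vehicle and 100% = reference inhibitor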
m5-HT2A agonist – mouse HTR2A agonism via beta-arrestin recruitment. 0.66% of 360,000 active. CHO-K1 mHTR2A beta-arrestin complementation, luminescence; percent of 30 µM serotonin response. activation, % at 7.6 µM;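 active = activation above a run cutoff, the mean activation of all tested compounds plus 3 SD, cut at about 14% in these data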;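 note: 0% = plate median of compound wells and 100% = 30 µM serotonin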
LANA-H2A inh – blocks KSHV LANA binding to histone H2A/H2B. 0.6% of 320,000 active. Q9QR71. inhibition, % (no concentration beside the values). cell-free LANA-H2A/H2B peptide, fluorescence polarization; in the data active = inhibition mostly above about 10%, no sharp cut-off; inactive = mostly below about 6.7%
TLR9-MyD88 block – inhibitors of human TLR9-MyD88 binding; CHO BLA complementation TLR9-MyD88, CCF4 FRET ratio; Q9NR96+Q99836; 0.21% of 340,000 active; inhibition, % at 4.98 µM; AID 504734;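 active = inhibition above the mean over all tested compounds plus 3 SD, cut at about 21% in these data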;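 note: 0% = DMSO only wells and 100% = clavulanate BLA inhibitor control wells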
NOD2-RIPK2 inh – blocks binding of human NOD2 to RIPK2 | 0.38% of 360,000 active | inhibition, % at 4.98 µM | CHO BLA complementation NOD2-RIPK2, CCF4 ratio | O43353; in the data active = inhibition above about 21%;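 note: 0% = vehicle only and 100% = reference blocker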
Target sequence (O43353 whole entry, looked up): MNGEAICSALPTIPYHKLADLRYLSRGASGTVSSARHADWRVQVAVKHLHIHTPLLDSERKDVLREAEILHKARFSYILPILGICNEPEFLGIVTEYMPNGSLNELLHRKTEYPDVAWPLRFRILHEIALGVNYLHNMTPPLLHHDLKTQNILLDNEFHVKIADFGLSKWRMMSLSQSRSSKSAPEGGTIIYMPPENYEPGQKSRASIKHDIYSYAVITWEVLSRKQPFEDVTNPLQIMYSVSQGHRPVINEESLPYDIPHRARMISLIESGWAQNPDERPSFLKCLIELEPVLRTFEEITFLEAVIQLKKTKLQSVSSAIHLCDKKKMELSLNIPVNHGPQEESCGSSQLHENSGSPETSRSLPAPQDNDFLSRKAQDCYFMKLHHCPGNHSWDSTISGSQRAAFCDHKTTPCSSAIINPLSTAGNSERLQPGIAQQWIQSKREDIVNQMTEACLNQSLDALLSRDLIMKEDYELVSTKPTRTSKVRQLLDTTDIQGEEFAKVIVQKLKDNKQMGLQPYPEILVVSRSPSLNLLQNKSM
Rtt109 Vps75 – C. albicans Rtt109 histone acetyltransferase inhibition; purified Rtt109/Vps75, ThioGlo CoA-SH fluorescence, 4 h; 0.16% of 330,000 active; AID 540336; inhibition, % at 34.9 µM; Q5AAJ8;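 active = inhibition of at least 50% in every replicate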
MOR ag counter – counter-screen for mouse HTR2A agonists: human mu opioid receptor agonists. shares compounds with m5-HT2A agonist. U2OS OPRM1 beta-arrestin PathHunter, luminescence; DMSO 0%, DAMGO 9.3 µM 100%. activation, % at 9.3 µM. 5.3% of 2,300 active. AID 624380;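 active = mean activation above the mean of DMSO-only wells plus 3 SD, cut at about 0.5% in these data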
HTR2A ag conf – confirmation of mouse HTR2A serotonin receptor agonists; shares compounds with m5-HT2A agonist; CHO-K1 PathHunter beta-arrestin recruitment, luminescence; DMSO 0%, 30 µM serotonin 100%; activation, % at 7.6 µM; 19% of 2,300 active;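 active = mean activation across triplicates above the hit threshold derived in the original primary screen, cut at about 15% in these data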
* = called active by the depositor; i = inactive; ? = inconclusive; . = no result shown.

SMILES | TLR4-MyD88 BLA | m5-HT2A agonist | LANA-H2A inh | TLR9-MyD88 block | NOD2-RIPK2 inh | Rtt109 Vps75 | MOR ag counter | HTR2A ag conf
O=C(CN(C(=O)c1csnn1)c1ccc2c(c1)OCCO2)NCc1ccccc1 | . | 15* | 2 | -4 | -8 | 0 | -1 | -4
O=C(Cc1c(F)cccc1Cl)N1CCN(S(=O)(=O)c2cccc(F)c2)CC1 | . | 14* | 1 | -3 | 6 | -4 | 0 | -2
CC1(C)Cc2c(cnn2-c2ccc(F)cc2)C(NC(=O)CCn2cncn2)C1 (stereo unspecified) | . | 2 | 5 | -7 | -11 | 1 | . | .
COc1ccc(N(C)S(=O)(=O)c2cccc(C(=O)Nc3nc(C)c(C(C)=O)s3)c2)cc1 | . | 16* | 5 | -4 | -7 | 9 | 0 | 5
Cc1cc(C)cc(NC(=O)CN2C(=O)NC(Cc3c[nH]c4ccccc34)C2=O)c1 (stereo unspecified) | . | 3 | -2 | 2 | -4 | 0 | . | .
O=C(c1ccco1)N1CCN(Cc2ccccc2Br)CC1 | . | 16* | -1 | -9 | -10 | 8 | -1 | 64*
CCC(C)(C)n1nnnc1C(c1ccc(O)c(OC)c1)N1CCN(c2nc3ccccc3s2)CC1 (stereo unspecified) | 10 | 24* | 2 | 0 | 1 | 16 | -1 | 7
Cc1ccc(S(=O)(=O)N2CCN(C(=O)CSCc3ccc(C(C)C)cc3)CC2)cc1 | . | 15* | 2 | 2 | 2 | 6 | 0 | -2
COC(=O)CCCC1=CC2=C(c3ccccc3)C(=O)C(C)(OC(=O)C3CCCC3)C(=O)C2=CN1CCN1CCOCC1 (stereo unspecified) | . | -4 | 0 | 8 | -4 | -5 | . | .
CCCCNC(=S)NNc1c(Cl)cc(Cl)cc1Cl | -2 | -5 | 0 | 7 | -13 | -4 | . | .
COc1ccc(Cl)cc1Cn1c(C)c(C(=O)N(C)Cc2ccc(F)cc2)sc1=O | . | 6 | . | . | 6 | . | . | .
N#Cc1c(Nc2ccccc2C(F)(F)F)s[nH]c1=O | . | -1 | -2 | . | -53 | . | . | .
CCOc1ccc(NC(=O)COc2ccc(S(=O)(=O)N3CCOCC3)cc2)cc1 | . | 2 | -8 | -2 | 1 | 7 | . | .
Cc1cc(C(O)c2ncc(-c3ccc(Oc4ccccc4)cc3)[nH]2)ccc1F (stereo unspecified) | . | 21* | . | . | 7 | . | 0 | -6
CC1(C2CC2)NC(=O)N(CC(=O)Nc2ccc(Cl)c([N+](=O)[O-])c2)C1=O (stereo unspecified) | . | -2 | 0 | -13 | 4 | 6 | . | .
O=C(c1ccc(NS(=O)(=O)c2ccccc2)cc1)N1CCCCCC1 | . | 17* | -4 | -6 | -9 | 2 | 0 | -2
Cn1nccc1C(=O)Nc1nnc(C2CC2)s1 | . | 15* | -3 | 0 | -8 | 0 | 0 | 3
CC(/C=N/n1c(-c2ccc(C)cc2)n[nH]c1=S)=C\c1ccco1 | -11 | 1 | -1 | -7 | -11 | 8 | . | .
CC1CC(C)(C)N2C(=O)C3(Nc4ccccc4S3)c3cccc1c32 (stereo unspecified) | 3 | -3 | -1 | 4 | -1 | 15 | . | .
CC(=O)N1CCC(N2CCN(c3ccccc3F)CC2)CC1 | 4 | 26* | 17* | 1 | 5 | 3 | 0 | 64*
CCc1nc2c(OCc3ccc(C(F)(F)F)cc3)cccn2c1N(C)C(=O)c1ccco1 | . | -4 | . | . | -1 | . | . | .
O=c1[nH]c2cc(C(F)(F)F)ccc2n1-c1cc(C(F)(F)F)ccc1O | . | 15* | 0 | -2 | 2 | 7 | 0.6* | 3
O=C(CCNS(=O)(=O)c1ccc(Br)cc1)NCc1ccco1 | . | 7 | . | -7 | -4 | -18 | . | .
CCOC(=O)C1CCCN(C(=O)c2ccc(-c3ccccc3)cc2)CC1 (stereo unspecified) | . | -1 | . | . | -5 | . | . | .
O=C(Nc1cccc(C(=O)N2CCCCC2)c1)C1CCCCC1 | . | -1 | . | -11 | -2 | -2 | . | .
SMILES | TLR4-MyD88 BLA | m5-HT2A agonist | LANA-H2A inh | TLR9-MyD88 block | NOD2-RIPK2 inh | Rtt109 Vps75 | MOR ag counter | HTR2A ag conf
CCc1ccc(CN(C(=O)c2oc3ccccc3c2C)C2CCS(=O)(=O)C2)cc1 (stereo unspecified) | . | 15* | -3 | 5 | 1 | 0 | 0 | -3
CCN(CCc1ccccc1)c1ccc2c(c1)C1CC2CCN1Cc1ccccc1 (stereo unspecified) | . | 3 | . | -5 | -8 | . | . | .
O=C(Nc1cccc(OC(F)(F)F)c1)C1Cc2c(-c3cccc(F)c3)ccnc2O1 (stereo unspecified) | . | -4 | . | . | -4 | . | . | .
O=C(CC1(O)C(=O)Nc2ccccc21)c1ccccc1O (stereo unspecified) | 0 | 21* | -5 | 3 | 4 | 2 | -1 | -3
CN(C(=S)NC(=O)C1CC1)c1ccc(O)cc1 | . | 0 | 0 | 6 | -14 | ? | . | .
Cc1cccc(OCC(O)CN2CCN(c3ccccn3)CC2)c1C (stereo unspecified) | . | 19* | 4 | -3 | -8 | -3 | -1 | 40*
O=C(CSc1nnc(Cc2cc(=O)[nH]c(=O)[nH]2)n1-c1ccccc1)N1CCCc2ccccc21 | 3 | 16* | -3 | 5 | -9 | 3 | -1 | -2
COc1ccc(C2CC(=O)CC(=O)C2n2cncn2)cc1 (stereo unspecified) | 9 | 2 | -5 | 5 | 0 | -1 | . | .
CC1(C(=O)NCc2ccco2)Cc2c(-c3cccc(C(F)(F)F)c3)ccnc2O1 (stereo unspecified) | . | -8 | . | . | 12 | . | . | .
CC(=O)NCc1nc2ccccc2n1C(C)C | 5 | 18* | -1 | -13 | -20 | -1 | 0 | -3
Cn1ncc2c(Nc3ccc(O)cc3)nc(Cl)nc21 | . | 18* | 3 | 11 | 0 | -1 | -1 | -3
COC(=O)CC(NS(=O)(=O)c1cccs1)c1ccccc1Cl (stereo unspecified) | 1 | 19* | 4 | -3 | 4 | 0 | 0 | -4
c1ccc(Oc2ncnc3ccccc23)cc1 | . | 16* | . | 3 | -7 | 0 | -1 | -4
N#Cc1cc([N+](=O)[O-])ccc1NC(=O)COC(=O)CN1C(=O)C2CCCCC2C1=O (stereo unspecified) | . | 5 | 1 | 0 | -5 | -14 | . | .
COc1ccccc1CN(C)C(=O)CN1CCN(C(=O)c2cccs2)CC1 | . | 17* | 0 | -2 | 7 | -1 | 0 | 27*
CC(O)/C=C/c1ccc2ccccc2n1 (stereo unspecified) | 5 | 19* | i | -5 | 6 | -6 | 0 | 1
